# Shown are actives, neighbours in structure and some others; about 3.4% of the full set was active somewhere.
# FBW7 activator: FBW7 E3 ligase activators, primary screen, biochemical, AlphaScreen, human | F-box/WD repeat-containing protein 7 (Homo sapiens), Q969H0 | AlphaScreen FBW7–phospho-cyclin E peptide binding, activator screen | normalized activity (activation), % at 26.1 µM | 650,000 tested, 0.13% active; in the data active = normalized activity above about 1.9%;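 also: purified mutant Fbw7 with reduced substrate affinity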
# GPR151 ag: activators of human GPR151, primary screen, cell-based, PathHunter beta-arrestin, luminescence | PathHunter beta-arrestin GPR151 cells | activation, % at 11.2 µM | 650,000 tested, 1% active | AID 1508602, 2020; in the data active = activation above about 4.9%;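 also: 0% = median of compound wells and 100% = cells with positive control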
# TEAD-YAP block: TEAD-YAP interaction inhibition, primary screen, TEAD-YAP interaction inhibitor project, luminescence, HEK-TIYL cells; inhibition, % at 9.12 µM; TEAD-Gal4/YAP UAS-luciferase luminescence; 640,000 tested, 1.4% active; in the data active = inhibition above about 32%;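 also: 0% = median of test compound wells and 100% = reference inhibitor wells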
# MITF primary: MITF inhibitors, primary screen, biochemical, AlphaScreen, human; Microphthalmia-associated transcription factor (Homo sapiens), O75030; AlphaScreen MITF homodimerization, bead proximity signal; inhibition, % at 2.6 µM; 650,000 tested, 0.91% active; AID 1259374, 2018; in the data active = inhibition above about 50%;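 also: 0% = vehicle wells with protein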
# Target sequence (O75030 whole entry, looked up): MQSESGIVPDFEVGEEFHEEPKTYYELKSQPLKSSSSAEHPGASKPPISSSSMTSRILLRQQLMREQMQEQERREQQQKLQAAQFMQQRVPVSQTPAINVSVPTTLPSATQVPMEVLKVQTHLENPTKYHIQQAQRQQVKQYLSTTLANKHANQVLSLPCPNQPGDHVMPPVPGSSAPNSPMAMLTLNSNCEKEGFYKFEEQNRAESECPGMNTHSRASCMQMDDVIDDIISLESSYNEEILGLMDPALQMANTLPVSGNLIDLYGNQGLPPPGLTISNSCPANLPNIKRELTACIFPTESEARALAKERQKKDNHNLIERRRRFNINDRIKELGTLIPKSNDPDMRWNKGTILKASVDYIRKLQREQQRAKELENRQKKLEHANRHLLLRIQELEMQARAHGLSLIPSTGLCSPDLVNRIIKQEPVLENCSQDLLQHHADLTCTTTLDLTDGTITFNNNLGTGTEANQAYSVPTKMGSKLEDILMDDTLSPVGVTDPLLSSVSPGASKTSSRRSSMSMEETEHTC
# Active calls of the source: *.
SMILES,FBW7 activator,GPR151 ag,TEAD-YAP block,MITF primary
Brc1cccc(C2Nc3cccc4cccc(c34)N2)c1,1,0,-11,-4
CC(C)N(C(=O)c1ccc2ccccc2c1)C(C)C,0,0,-1,12
O=C(c1ccc([N+](=O)[O-])c(Cl)c1)N1CCN(Cc2ccc3c(c2)OCO3)CC1,0,0,51*,30
Cn1nccc1Nc1nc(NCCc2ccc(O)cc2)c2ncn(-c3ccsc3)c2n1,0,-2,60*,6
O=C(NCc1nc2ccccc2[nH]1)c1ccnc(-c2ccc(N3CCOCC3)nc2)c1,0,-2,32*,6
CN(C)c1ccc(/C=C/c2cc[n+](C)cc2)cc1,0,2,44*,-7
O=C(O)CCN(CCC(=O)O)c1nnc(-c2ccccc2)s1,0,-1,8,5
CCOC(=O)/C=C1/Nc2ccccc2C(c2ccccc2)(c2ccccc2)N1,0,0,13,3
CCN(CC(=O)N1CCCCCC1)S(=O)(=O)c1ccc2ccccc2c1,0,4,-1,16
COc1ccc(CN(Cc2ccccn2)S(=O)(=O)c2ccc(F)cc2F)cc1OC,0,0,5,4
Cc1ccc(-c2ccccc2)n1-c1ccc(O)c(C(=O)O)c1,0,-1,0,78*
CN(C)c1ccc(C(=O)Nc2ccccc2Br)cc1,0,-5,65*,-2
NC(=O)c1cccc2c1NC(C(=O)O)C1CC=CC21 (configuration not stated),-2,0,0,57*
CC(=O)Nc1ccc(NC(=O)c2cc([N+](=O)[O-])ccc2Cl)cc1,0,-1,14,17
O=C(/C=C/Nc1ccccc1I)c1ccccc1,0,-5,91*,-1
Cc1ccc(-c2nc3cccnc3s2)cc1NC(=O)C(F)(F)F,0,-1,32*,1
O=C1NC(=S)NC(=O)C1=Cc1cc(Cl)ccc1OCc1ccc([N+](=O)[O-])cc1,0,1,-31,-10
COC(=O)c1sc(NC(=O)CSc2ncccc2-c2nc3ccccc3[nH]2)nc1C,0,2,0,10
Cc1ccc[n+](C(C)C(=O)c2ccc(-c3ccccc3)cc2)c1 (configuration not stated),0,0,66*,-10
Cc1sc(NC(=S)NC(=O)CCc2ccccc2)c(C(N)=O)c1C,0,0,50*,-4
Cc1nc(NC(=O)c2sc3ccccc3c2Cl)sc1C,0,-8,87*,7
COc1cccc(OC)c1C(=O)N1CCCCCC1,0,2,1,-2
Cc1ccn2cc(-c3ccc(S(=O)(=O)N(C)C)cc3)nc2c1,0,-2,48*,-4
COc1ccc(-c2csc(NC(=O)c3ccc(C)cc3)c2C(=O)O)cc1,0,0,47*,4
Cc1cnc(N2CCOCC2)nc1Nc1ccc(N2CCOCC2)cc1,0,-1,5,15
SMILES,FBW7 activator,GPR151 ag,TEAD-YAP block,MITF primary
COc1ccc(/C(N)=N/OC(=O)c2ccc(C)cc2Cl)cc1,0,0,-15,3
Cc1ccc(S(=O)(=O)N(CC(=O)NCc2ccncc2)Cc2ccccc2)cc1,1.9*,-1,-2,24
O=C1COc2cc(S(=O)(=O)Nc3cc(C(F)(F)F)cc(C(F)(F)F)c3)ccc2N1,7.8*,0,5,-13
CC(=O)Nc1cccc(NC(=O)c2ccc([N+](=O)[O-])cc2Cl)c1,0,0,0,16
Cc1cc(/C=C2/C(=N)N3C=CSC3=NC2=O)c(C)n1-c1ccccc1Cl,0,1,92*,4
O=C(NC1CC1)c1ccc2cncc(-c3cc4ccccc4o3)c2n1,0,-1,50*,2
c1cncc(Nc2nc(Nc3ccc(N4CCOCC4)cc3)c3ncn(C4CCCCC4)c3n2)c1,0,0,37*,9
CCOc1cc(C=O)ccc1OCCN1CCOCC1,0,-1,10,9
COc1ccc(Cc2nnc(SCC(=O)Nc3ccc(F)cc3)o2)cc1,0,0,2,-2
COc1ccc(N2C(=O)/C(=C/C=C/c3ccco3)C(=O)NC2=S)c(OC)c1,-1,2,9,76*
OCCCn1c(-c2ccc(F)cc2)csc1=Nc1ccc(F)cc1,0,0,-19,11
CCOc1ccc2nc(SCCC(=O)Nc3ccccc3)sc2c1,0,1,36*,-4
Cc1ccccc1OCC(=O)Nc1ncn[nH]1,0,-3,-15,4
COc1cc(C(=O)Nc2ccc(O)cc2C)cc(OC)c1OC,0,-1,-1,12
O=C(c1cc(-c2ccc(Cl)cc2)nc2ccccc12)N1CCOCC1,0,0,3,-3
CCOC(=O)C(CC(C)C)N(Cc1ccc(C)cc1)S(=O)(=O)c1ccc([N+](=O)[O-])cc1 (configuration not stated),0,-2,7,11
Cc1ccc(C)c(NC(=O)CC(NCc2ccco2)C(=O)O)c1 (configuration not stated),0,0,1,-6
CCCN(CCC)S(=O)(=O)c1ccc(C(=O)Nc2nc3c(F)cc(F)cc3s2)cc1,0,1,2,-6
COc1ccc(C2CC(=O)c3c(ccc4ccccc34)N2)cc1 (configuration not stated),0,-1,0,11
CC[N+](CC)=c1ccc2nc3c(cc(N)c4ccccc43)oc-2c1,0,-2,33*,7
CC(=O)c1cccc(Nc2c(-c3ccc(C)cc3)c(=O)c2=O)c1,0,0,-1,-17
O=C(COc1ccc(Cl)cc1Cl)Nc1ccccc1,0,1,36*,6
CC(C)Nc1cc(N2CCN(C)CC2)c2noc3c2c1C(=O)c1ccccc1-3,-1,0,7,52*
Cc1cc(C)n(Cc2ccc(C(=O)N/N=C/c3ccc(O)cc3O)cc2)n1,-1,0,61*,19
CC1CCCCC1NC(=O)COC(=O)c1cncc(Br)c1 (configuration not stated),0,-1,-1,-7
O=C(c1ccc(S(=O)(=O)c2ccc(F)cc2)c([N+](=O)[O-])c1)N1CCCCCC1,0,0,34*,-4

# Assay outcomes as filed in PubChem.
